Experimental findings from PubChem BioAssay (Tox21) are described below.

Values without a mark were called inactive. Calls of active or inactive are those of the source. Calls follow the shape of the dose curve; as a rule, active = well fitted curve in the direction sought with a large enough effect in the repeat runs; inconclusive = weak or mixed curves; inactive = flat fitted curve, though single readings scatter.
% is scaled to controls: 0 for no effect and ±100 for the full control effect.

One experiment is described as follows: qHTS assay to test for compound auto fluorescence at 590 nm (red) in HepG2 cells (AID 720674). Particulars: HepG2 autofluorescence, red 540/590 nm, 1 h; series mostly up to 91.3 µM; fluorescence, relative to Rose Bengal: at the top concentration. In short, it runs like this: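 Red autofluorescence (Ex/Em 540/590 nm, Rose Bengal sodium equivalents) was measured in HepG2 cells, 2,000 per well in MEM plus 10% FBS, plated overnight at 37 C. Readings were taken 1 hr after adding 23 nL compound or DMSO, at 37 C and 5% CO2.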
For orientation: Quantitative high-throughput screening tests each substance at several concentrations.
In the case of `CCOP(=S)(OCC)SCCl`, the “fluorescence, relative to Rose Bengal” value was -0.0406%. For `CCN[C@@H](C)Cc1cccc(C(F)(F)F)c1`, the “fluorescence, relative to Rose Bengal” value was -0.185%.

For `CN(C)CCc1c[nH]c2cccc(OP(=O)(O)O)c12`, the “fluorescence, relative to Rose Bengal” value was -0.22%. Same read-out and setting: the value for `CCN(CC)C1CCCCC1` was 0.0452%. On to `C[C@H](N)C(=O)c1ccccc1`, for which the molecule was called inactive. On to `C=C(Cl)CCl`, for which the “fluorescence, relative to Rose Bengal” value was 0.213%. For `N[C@@H](Cc1ccc(Oc2cc(I)c(O)c(I)c2)c(I)c1)C(=O)O`, the “fluorescence, relative to Rose Bengal” value was -0.353% [at 46 µM].

As for `Cc1ccc(-c2nc3ccc(C)cn3c2CC(=O)N(C)C)cc1`, the “fluorescence, relative to Rose Bengal” value is -0.112% [at 46 µM]. `O=[N+]([O-])CCO`: the “fluorescence, relative to Rose Bengal” value is 0.0638% [at 95.7 µM]. The same measure, in the same setting: in the case of `O=C(Cl)C(Cl)(Cl)Cl` it was 0.198%; in that of `CCOC(=O)Nc1cccc(OC(=O)Nc2ccccc2)c1`, 0.0325%; in that of `CCOc1cc(OP(=S)(OC)OC)nc(CC)n1`, -0.0198%. Regarding `S=C=S`, the molecule was called inactive. Regarding `O=P(O)(O)c1ccccc1`, the “fluorescence, relative to Rose Bengal” value was -0.156%. Same read-out and setting: in the case of `N#CC(Br)(Br)C(N)=O` it was -0.209%; in that of `COC(=O)c1ccc(CBr)cc1`, 0.0436% [at 95.7 µM]. Regarding `COP(=O)(OC)O/C(C)=C/C(=O)N(C)C`, the “fluorescence, relative to Rose Bengal” value is -0.0315%.

`CC(C)N(Cc1ccccc1)C(=O)C(C)(C)C`: the “fluorescence, relative to Rose Bengal” value was 0.252%. Take `CCCC(C)(COC(N)=O)COC(N)=O`: the molecule was called inactive. Take `CCOP(=O)(CN(CCO)CCO)OCC`: the “fluorescence, relative to Rose Bengal” value is -0.338%.

With `CC(C)(C)c1cc(O)ccc1O`, the call was inactive. In the case of `N#CN=C1SCCN1Cc1ccc(Cl)nc1`, the “fluorescence, relative to Rose Bengal” value was 0.0968%.

As to `CCNP(=S)(OC)O/C(C)=C/C(=O)OC(C)C` (stereo not given), the “fluorescence, relative to Rose Bengal” value is 0.18%. Regarding `O=C1C2CC=CCC2C(=O)N1SC(Cl)(Cl)Cl` (stereo not given), the outcome was inactive.

In the case of `Clc1ccc(C(Cl)(Cl)Cl)cn1`, the “fluorescence, relative to Rose Bengal” value is -0.418%. For `O=c1[nH]oc2c1CCNC2`, the “fluorescence, relative to Rose Bengal” value is 0.0844% [at 46 µM]. Turning to `Clc1cc2c(cc1Cl)Oc1cc(Cl)c(Cl)cc1O2`, the fluorescence, relative to Rose Bengal was -0.0382% [at 0.37 µM]. In the case of `C#CCOC(=O)/C=C(C)/C=C/CC(C)CCCC(C)C` (stereo not given), the “fluorescence, relative to Rose Bengal” value is 0.28%. The same measure, in the same setting: the value for `CN1COCN(Cc2cnc(Cl)s2)/C1=N\[N+](=O)[O-]` was -0.284%. Turning to `ClC1=C(Cl)C2(Cl)C(CBr)CC1(Cl)C2(Cl)Cl` (stereo not given), the call was inactive. In the case of `C=CC=O`, the “fluorescence, relative to Rose Bengal” value was -0.111% [at 95.7 µM]. In the case of `c1cncc([C@@H]2CCCCN2)c1`, the “fluorescence, relative to Rose Bengal” value is -0.337%. In the case of `COC(=O)c1ccccc1CS(=O)(=O)NC(=O)Nc1nc(OC)cc(OC)n1`, the “fluorescence, relative to Rose Bengal” value was -0.0736%. `COC1=CC(=O)O[C@@H](/C=C/c2ccccc2)C1`: the “fluorescence, relative to Rose Bengal” value was 0.42% [at 95.7 µM]. Same read-out and setting: in the case of `CC(C)c1ccc(O)cc1` it was -0.0021%; in that of `CCCCS(=O)(=O)Cl`, 0.0216%; in that of `CCC(C(N)=O)N1CCCC1=O` (stereo not given), -0.0127% [at 46 µM]. The same measure, in the same setting: in the case of `CC(C)C(C)(N)C#N` (stereo not given) it was 0.185%. For `N#CN`, the molecule was classed as inactive.

Turning to `COc1cc(CCN)cc(OC)c1OC`, the “fluorescence, relative to Rose Bengal” value is -0.277% [at 95.7 µM].

Another experiment is described as follows: qHTS assay to test for compound auto fluorescence at 535 nm (green) in HepG2 cells (AID 720675). To be noted: green autofluorescence 485/535 nm, 1 h; series mostly up to 91.3 µM; fluorescence, % of fluorescein control: at the top concentration.
As to `CCOP(=S)(OCC)SCCl`, the “fluorescence, % of fluorescein control” value is 0.0093%. On to `CCN[C@@H](C)Cc1cccc(C(F)(F)F)c1`, for which the “fluorescence, % of fluorescein control” value is -0.0104%.

In the case of `CN(C)CCc1c[nH]c2cccc(OP(=O)(O)O)c12`, the “fluorescence, % of fluorescein control” value is 0.0223%.

With `CCN(CC)C1CCCCC1`, the “fluorescence, % of fluorescein control” value was -0.0933%. As for `C[C@H](N)C(=O)c1ccccc1`, the molecule was called inactive. Turning to `C=C(Cl)CCl`, the “fluorescence, % of fluorescein control” value was -0.125%.

With `N[C@@H](Cc1ccc(Oc2cc(I)c(O)c(I)c2)c(I)c1)C(=O)O`, the “fluorescence, % of fluorescein control” value is 0.0304% [at 46 µM]. Still for that read-out and setting: in the case of `Cc1ccc(-c2nc3ccc(C)cn3c2CC(=O)N(C)C)cc1` it was -0.127% [at 46 µM]; in that of `O=[N+]([O-])CCO`, -0.0156% [at 95.7 µM]. The same measure, in the same setting: the value for `O=C(Cl)C(Cl)(Cl)Cl` was -0.0041%; that for `CCOC(=O)Nc1cccc(OC(=O)Nc2ccccc2)c1` was 0.0327%; that for `CCOc1cc(OP(=S)(OC)OC)nc(CC)n1` was -0.0016%.

Regarding `S=C=S`, the molecule was classed as inactive. In the case of `O=P(O)(O)c1ccccc1`, the “fluorescence, % of fluorescein control” value is -0.0571%. Turning to `N#CC(Br)(Br)C(N)=O`, the “fluorescence, % of fluorescein control” value is -0.113%. Turning to `COC(=O)c1ccc(CBr)cc1`, the “fluorescence, % of fluorescein control” value was 0.138% [at 95.7 µM]. Same read-out and setting: the value for `COP(=O)(OC)O/C(C)=C/C(=O)N(C)C` was -0.0656%. `CC(C)N(Cc1ccccc1)C(=O)C(C)(C)C`: the “fluorescence, % of fluorescein control” value is -0.0101%.

Turning to `CCCC(C)(COC(N)=O)COC(N)=O`, the outcome was inactive. In the case of `CCOP(=O)(CN(CCO)CCO)OCC`, the “fluorescence, % of fluorescein control” value was 0.0655%.
